According to PubChem BioAssay AID1117319 (Southern Research Institute, 2015):
In all, about 260,000 compounds went through this assay and about 1,500 (0.58%) were called active. Inconclusive results (about 5%) are left out.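 How the source made its calls: active means inhibition above a set limit at one or more doses, reproduced on every date tested; inconclusive means results disagree between test dates, or hit never tested in dose response; inactive means the rest.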 Only a sample is shown. Entries with a potency or affinity are not part of this list.

The compounds below were run against Virion infectivity factor (Human immunodeficiency virus type 1 group M subtype B (isolate BH10)) + Virion infectivity factor (Human immunodeficiency virus type 1 group M subtype B (isolate BRU/LAI)) + Virion infectivity factor (Human immunodeficiency virus type 1 group M subtype B (isolate PCV12)) + Virion infectivity factor (Human immunodeficiency virus type 1 group M subtype B (isolate HXB2)) + DNA dC->dU-editing enzyme APOBEC-3G (Homo sapiens) (UniProt P69720+P69721+P69722+P69723+Q9HC16) (assay: HIV-1 Vif–A3G interaction blockers – biochemical, TR-FRET, GST-Vif 1-94, biotin-A3G peptide, dose response retest, primary screen (AID 1117319;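 further: Vif residues 1-94 fused to GST binding biotinylated APOBEC3G peptide 110-148; 0% = full assay without inhibitor and 100% = GST in place of GST-Vif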)). Details: TR-FRET GST-Vif / biotin-A3G peptide binding; active compounds read high.

inhibition, inactive:
COc1ccc(Cl)cc1C(=O)NNC(=O)CSc1nnc2ccccn12 -2.97%
COC(=O)/C=C/C(=O)Nc1cccnc1 15.1%
O=C(/C=N/O)Nc1cccnc1 28.5%
CCOc1c(OC(C)=O)ccc(/C=C/c2ccc3cccc(OC)c3n2)c1[N+](=O)[O-] 21.2%
COc1c(OC(C)=O)ccc(/C=C/c2ccc3cccc(OCc4ccccc4)c3n2)c1[N+](=O)[O-] 5.7%
O=C(CSCC(=O)c1ccccc1)Nc1ccccc1Cl -5.7%
COc1ccc(C(=O)Nc2cccc(-c3nnc(-c4ccco4)o3)c2)cc1 -0.63%
S=C(NCCN1CCOCC1)N/N=C/c1ccccc1 0.06%
Oc1ccc(/C=N/NC(=S)NCCN2CCOCC2)c(O)c1 24.1%
CC(=O)NCCOc1ccc(C(=O)O)cc1 -5.42%
CCCCOC(=O)n1c(=O)oc2ccc(S(=O)(=O)N3CCCCC3)cc21 -5.83%
O=C(O)c1cc([N+](=O)[O-])cc2ccccc12 -6.07%
O=[N+]([O-])c1cc(-c2ccccc2)cc([N+](=O)[O-])c1O -4.83%
Cc1cc(Cl)c2oc(C(=O)N3CCN(c4cnccn4)CC3)c(C)c2c1 2.03%
CC(C)(C)NC(NC(=O)Cc1ccccc1)C(Cl)(Cl)Cl (stereo unspecified) 2.28%
O=C(Cc1ccccc1)NC(Nc1cccc2ccccc12)C(Cl)(Cl)Cl (stereo unspecified) -5.91%
CN(CCC1CCOCC1)C(=O)C1CCC(=O)N(CCc2ccc(Cl)cc2)C1 (stereo unspecified) -0.45%
CN1/C(=C\C=Nc2ccc3ccccc3c2)C(C)(C)c2ccccc21 15.9%
CN1/C(=C\C=Nc2ccccc2)C(C)(C)c2ccccc21 13.4%
Cc1nc2ccccc2nc1-c1ccc([N+](=O)[O-])cc1 3.82%
COc1cc2c3c(c1OC)C1(C=CC(=O)C=C1)CC3N(C(=O)c1ccccc1)CC2 (stereo unspecified) 16.3%
COc1cc2c3c(c1OC)C1(C=CC(=O)C=C1)CC3N(C(C)=O)CC2 (stereo unspecified) 25.2%
O=S(=O)(Nc1ccccc1)c1ccc(-c2cnc(C3CC3)o2)cc1 5.89%
CCOc1cccc2cc(C(C)=O)oc12 -1.92%
CCOc1ccccc1OCC(=O)O 2.95%
COc1cccc(=O)c2c(C)n(CC(=O)c3ccccc3)c(C)c12 19.6%
COc1cccc(-n2c(C)c3c(OC)cccc(=O)c3c2C)c1 31.7%
CCOc1ccc2c(C)c(C)c(=O)oc2c1OCC -2.36%
CCOc1ccccc1N1CCN(Cc2ccco2)CC1 0.19%
COC(=O)c1c(C(=O)OC)c(C)n(Cc2ccco2)c1C 1.05%
CCOc1ccccc1N1C(=O)c2ccc(C(=O)O)cc2C1=O -5.01%
